SMILES strings stand for the structures. Values joined by “and” are separate entries in the source; they are usually repeats but may differ in a detail not shown here. Identical values can stand only once. Some compounds were tested as several samples or in several runs, with calls that do not always agree. Active and inactive are the calls of the source. How the source made its calls: active means hit-call score of the fitted dose curve at least 0.9, where 1 is the maximum; inactive means score below 0.9.

The nature of this test: APR_HepG2_NuclearSize_24hr: Apredica 24-hour HepG2 Assay for Nuclear Size (AID 2282907). Conditions: high-content imaging, actives raise or lower the signal. The method, then: APR_HepG2_24hr is a cell-based, multiplexed-readout assay that uses HepG2, a human liver cell line, with measurements taken at 24 hours after chemical dosing in a 384-well plate.APR_HepG2_NuclearSize_24hr is one of 10 assay component(s) measured or calculated from the APR_HepG2_24hr assay. It is designed to make measurements of cell phenotype, a form of morphology reporter, as detected with fluorescence intensity signals by HCS Fluorescent Imaging technology.Data from the assay component APR_HepG2_NuclearSize_24hr was analyzed into 1 assay endpoint. This assay endpoint, APR_HepG2_NuclearSize_24hr, was analyzed with bidirectional fitting relative to DMSO as the negative control and baseline of activity. Using a type of morphology reporter, measures of all nuclear dna for gain or loss-of-signal activity can be used to understand the signaling at the nuclear-level. Furthermore, this assay endpoint can be referred to as a primary readout, because this assay has produced multiple assay endpoints where this one serves a signaling function. To generalize the intended target to other relatable targets, this assay endpoint is annotated to the cell morphology intended target family, where the subfamily is organelle conformation.
Cells were treated with dimethyl sulfoxide (DMSO) as a solvent control at a final concentration of 0.5% v/v or with compounds in DMSO with a resulting final DMSO concentration of 0.5% v/v. Compound treatment was done at concentrations of 0.39, 0.78, 1.56, 3.12, 6.24, 12.5, 25, 50, 100, and 200 uM in duplicate on each plate. Cells were treated with compounds for 1, 24, or 72 hr. Carbonyl […] m-chloro-phenylhydrazone (CCCP) and taxol were used as positive controls for mitochondrial function and cytoskeletal stability, respectively; DMSO served as the negative control for this experiment. Cells were fixed by the direct addition of 50 uL formaldehyde in Hank's Balanced Salt Solution (HBSS) to a final concentration of 3.7%. After incubation in the fixation medium for 30 min at room temperature (293-298 K), cells were rinsed twice with HBSS and treated with cell permeabilization buffer (16 uL of 0.5% Triton X-100) for 10 min at room temperature (293-298 K) before labeling. For mitochondrial membrane potential and mitochondrial measurements, pre-fixed cells were incubated with 50 uL of MitoTracker Red CMXRos (Invitrogen) at a concentration of 250 nM for 30 min before fixation. In the remaining cases, post-fixed cells were labeled by incubation with a multiplexed mixture of primary antibodies in HBSS for 60 min at room temperature (293-298 K) to detect immunoreactivity of c-Jun (1:500), phospho-histone H3 (1:100), phospho-histone H2A.x (1:200), p53 (1:400), alpha-tubulin (1:200) and Hoechst 33342 (2 ug/mL). Cells were labeled for multiplexed imaging on two separate plates: a) Hoechst 33342, MitoTracker Red, phospho-histone H3, and alpha-tubulin, and b) Hoechst 33342, phospho-histone H2A.x, and c-Jun. A final rinse with HBSS (50 uL) was performed before analysis. The primary and secondary antibodies for the proteins were phospho-histone H3 (rabbit anti-phospho-histone H3 and FITC-donkey anti-rabbit IgG), phospho-histone H2A.x (mouse anti-phospho-histone H2A.x and FITC-donkey anti-mouse IgG), c-Jun (rabbit anti-phospho-c-Jun and Cy3-donkey anti-rabbit IgG), p53 (sheep anti-p53 and Cy5-donkey anti-sheep IgG), alpha-tubulin (mouse anti-alpha-tubulin and Cy5-donkey anti-mouse IgG). These antibodies are available as the CellCiphr HepG2 assay kit (Millipore).Digital images of each well were captured using a Cellomics ArrayScan VTI (Thermo Scientific Cellomics) (0.8 NA objective, 0.63x optical coupler, and XF-93 filter set) at 20x magnification. The images were acquired using the autofocus feature of the ArrayScan instrument, which entails the following steps. First, the camera focuses on channel 1 (Hoechst 33342), where nuclei are identified. Second, a Z offset of 1 um is used for capturing mitochondria (MitoTracker Red). […]
Turning to `C=CCC1=C(C)[C@@H](OC(=O)[C@@H]2[C@@H](C=C(C)C)C2(C)C)CC1=O`, the result was inactive. The same measure, in the same setting: under `COP(N)(=O)SC` (stereo not given) stands “inactive”. On the same count and under the same terms, under `CS/C(C)=N/OC(=O)N(C)SN(C)C(=O)O/N=C(\C)SC` stands “inactive”; under `CCOc1cc(Oc2ccc(C(F)(F)F)cc2Cl)ccc1[N+](=O)[O-]`, “inactive”. On the same count and under the same terms, under `Fc1ccc(Oc2ccnc3cc(Cl)cc(Cl)c23)cc1` stands “inactive”. Usually AC50 stands for the concentration giving half of the maximal activity seen. As to `CCCN(CCC)c1c([N+](=O)[O-])cc(S(N)(=O)=O)cc1[N+](=O)[O-]`, the AC50 is 68.3 µM (active) and 117 µM (active); the compound was called inactive. For the compound `CCCCC(CC)COC(=O)c1ccccc1C(=O)OCC(CC)CCCC` (stereo not given), the result was inactive. On the same count and under the same terms, under `COc1nc(NC(C)C)nc(NC(C)C)n1` stands “inactive”. On the same count and under the same terms, for `CCCC1COC(Cn2cncn2)(c2ccc(Cl)cc2Cl)O1` (stereo not given) the value was “inactive”.

For the compound `Cc1ccc(-c2c(Cl)nc(C#N)n2S(=O)(=O)N(C)C)cc1`, the result was inactive. Turning to `C=CC1(C)OC(=O)N(c2cc(Cl)cc(Cl)c2)C1=O` (stereo not given), the result was inactive. The same measure, in the same setting: for `O=C(O)c1nc(Cl)ccc1Cl` the value was “inactive”; for `CC(C)Oc1cc(-n2nc(C(C)(C)C)oc2=O)c(Cl)cc1Cl`, “inactive”; for `CCCCOC(=O)c1ccccc1C(=O)OCCCC`, “inactive”. On the same count and under the same terms, under `CNC(=O)ON=CC(C)(C)SC` stands “inactive”. Still for that read-out and setting: under `COc1nc(C)nc(NC(=O)NS(=O)(=O)c2ccccc2CCC(F)(F)F)n1` stands “inactive”. On to `CCNc1nc(Cl)nc(NC(C)C)n1`, for which the call was inactive. The same measure, in the same setting: under `CCOP(=S)(OCC)SCn1c(=O)oc2cc(Cl)ccc21` stands “inactive”; under `CON(C)C(=O)Nc1ccc(Cl)c(Cl)c1`, “inactive”.

Consider `COC(=O)C=C(C)OP(=O)(OC)OC`, for which the compound was called inactive.

As for `CO/C=C(/C(=O)OC)c1ccccc1Oc1cc(Oc2ccccc2C#N)ncn1`, the compound was classed as inactive. The same measure, in the same setting: under `CN(C)C(=S)SSC(=S)N(C)C` stands “inactive”. The same measure, in the same setting: under `CCc1nn(C)c(C(=O)NCc2ccc(C(C)(C)C)cc2)c1Cl` stands “inactive”.

On to `CCCCNC(=O)n1c(NC(=O)OC)nc2ccccc21`, for which the call was inactive. On the same count and under the same terms, under `CC1COC(Cn2cncn2)(c2ccc(Oc3ccc(Cl)cc3)cc2Cl)O1` (stereo not given) stands “inactive”; under `CNC(=S)S`, “inactive”. The same measure, in the same setting: for `O=C(Nc1ccccc1)Nc1ccnc(Cl)c1` the value was “inactive”; for `N#Cc1cc(Br)c(O)c(Br)c1`, “inactive”.

For `COC(=O)C(C)Oc1ccc(Oc2ccc(Cl)cc2Cl)cc1` (stereo not given), the outcome was inactive. For `C#CCOS(=O)OC1CCCCC1Oc1ccc(C(C)(C)C)cc1` (stereo not given), the call was inactive. The same measure, in the same setting: under `COC(=O)N(OC)c1ccccc1COc1ccn(-c2ccc(Cl)cc2)n1` stands “inactive”; under `OC(c1ccc(Cl)cc1)(c1cncnc1)c1ccccc1Cl` (stereo not given), “inactive”; under `Oc1ccccc1-c1ccccc1`, “inactive”. For `COC(=O)c1ccccc1C(=O)OC`, the compound was called inactive.

For the compound `C=CCC1=C(C)C(OC(=O)C2C(C=C(C)C)C2(C)C)CC1=O` (stereo not given), the AC50 was 53.2 µM (active) and the call was inactive. As for `CC(C)C1(C)N=C(c2nc3ccccc3cc2C(=O)O)NC1=O` (stereo not given), the result was inactive. Still for that read-out and setting: under `N#Cc1nn(-c2c(Cl)cc(C(F)(F)F)cc2Cl)c(N)c1S(=O)C(F)(F)F` (stereo not given) stands “inactive”.

Take `O=C(O)COc1nc(Cl)c(Cl)cc1Cl`: the compound was classed as inactive.

(Values after PubChem BioAssay (EPA / NIEHS).)
